# Laboratory results taken from PubChem BioAssay (NCI).
# The panel holds about 79,000 compounds, 15% with a hit somewhere; the sample as a whole holds those more often. A number with no mark means an inactive call. The source made the active and inactive calls. No stated cut-off is given here; in the data, active means growth inhibition above about 70%; inactive means the rest.
# Experiment: NCI Yeast Anticancer Drug Screen. Data for the rad50 strain (AID 155);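 further: 0% = growth of vehicle-only cultures of the same strain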
# Conditions: S. cerevisiae rad50 strain growth inhibition; at 50.0 µM; stronger effect = higher value
# How it was run: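 Readout: growth inhibition relative to vehicle-treated cultures. Compound exposure was carried out in a genetically defined yeast strain deficient in DNA damage repair.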
row,Compound,growth inhibition
1,COc1ccc(NC(=O)CCC(=O)C(C)C(=O)c2ccccc2)cc1 (centres undefined),59.8%
2,CCCCCCCCCCCCCC(=O)CC(=O)c1c(O)cccc1O,-9.1%
3,Cc1ccc(NC(=S)SCc2ccco2)cc1Cl,99.5% (active)
4,Cc1nc(N)nn1C,2.9%
5,Cc1cccc(O)c(=O)c1,99.3% (active)
6,O=C1C=CC(=O)N1c1ccc(-c2nc3ccccc3o2)cc1,86.2% (active)
7,NC1=NC(c2ccccc2)CC(c2cc(Cl)cc(Br)c2O)=N1 (centres undefined),35.1%
8,CCCCCCCCCCCc1ccn[nH]1,98.4% (active)
9,CC(=O)Oc1c(-c2ccccc2)cc([N+](=O)[O-])cc1[N+](=O)[O-],95.8% (active)
10,COc1cccc2c1C1c3ccccc3Sc3cccc(c31)O2 (centres undefined),5.2%
11,O=C1CC(O)C=C1Nc1ccc(Cl)cc1 (centres undefined),98.8% (active)
12,C=CCNC(=S)N/N=C(/c1ccccn1)C(C)C,89.8% (active)
13,CCCCCCCCCCCCCCCC[N+](C)(C)c1ccccc1,91.1% (active)
14,O=C(NC(OCc1ccccc1)(C(F)(F)F)C(F)(F)F)OCc1ccccc1,96% (active)
15,Cc1cc2oc3c(ccc(=O)n3C)c(=O)c2c(C)c1Cl,53.7%
16,COc1cc2c(cc1OC)C(=O)C(C)(c1ccccc1)NC2 (centres undefined),91.9% (active)
17,CCC(C)NCCNc1cc(OC)cc2cccnc12 (centres undefined),42.9%
18,CN(C)CCCN=c1c2ccccc2n(O)c2ccccc12,-27.9%
19,N#CCc1ccccc1-c1cccc2ccccc12,35.6%
